# Screens: PubChem BioAssay, several laboratories
# PLAP activator – activates human placental alkaline phosphatase; P05187; purified PLAP enzyme, luminescent substrate read-out; active compounds read high; activation fold at 20 µM; 96,000 compounds, 1.2% hits; AID 696; in the data active = activation fold above about 2
# Target sequence (P05187 whole entry, looked up): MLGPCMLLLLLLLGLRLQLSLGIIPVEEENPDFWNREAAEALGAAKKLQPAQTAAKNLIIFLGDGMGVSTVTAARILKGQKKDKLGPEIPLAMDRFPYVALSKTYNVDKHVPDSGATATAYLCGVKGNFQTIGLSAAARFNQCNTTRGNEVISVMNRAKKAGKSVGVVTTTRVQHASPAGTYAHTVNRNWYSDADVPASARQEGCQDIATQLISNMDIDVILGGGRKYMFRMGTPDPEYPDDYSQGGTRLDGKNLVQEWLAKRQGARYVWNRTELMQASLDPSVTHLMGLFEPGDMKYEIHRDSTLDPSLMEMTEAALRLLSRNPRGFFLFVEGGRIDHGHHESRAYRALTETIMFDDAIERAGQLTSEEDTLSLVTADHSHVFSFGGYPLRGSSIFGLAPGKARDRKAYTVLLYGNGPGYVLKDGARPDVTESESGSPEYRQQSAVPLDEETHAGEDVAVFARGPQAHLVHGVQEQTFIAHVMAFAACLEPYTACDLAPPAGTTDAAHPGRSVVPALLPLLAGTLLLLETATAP
# DAT uptake mod – changed human dopamine transporter uptake under cocaine IC80 | LLC-PK1 hDAT cells, [14C]-dopamine uptake with cocaine IC80; actives deviate in either direction | 110,000 compounds, 1.3% hits | AID 449768 | B-score at 10 µM | Q01959;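 active = Z score or B-score, a plate-position-corrected score, falls beyond the plate's 99.7% confidence bounds, in either direction; inactive = both scores lie inside the 99.7% bounds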;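 note: scored against the spread of the other compound wells on the same plate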
# D1 allo mod – allosterically modulates the human D1 dopamine receptor; P21728; HEK293 D1, CRE-luciferase, dopamine EC30 potentiation; actives deviate in either direction; B-score at 10 µM; 58,000 compounds, 5.9% hits; AID 641;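 active = luminescence count or its row- and column-corrected plate score outside the 99.7% band of the plate's sample wells, on either side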
# TNAP act DEA – human TNAP activation, intermediate phosphate acceptor; AID 813; 64,000 tested, under 10 active; activation factor at 20 µM; purified TNAP, CDP-star luminescence, 100 mM DEA, 30 min; active compounds read high; scale: 0 levamisole-inhibited, 1 vehicle-only enzyme; P05186;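 active = activation factor of at least 2 at 20 µM, relative to controls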
# Candida biofilm – kills Candida albicans biofilms. 85,000 compounds, 0.14% hits. inhibition, % at 6 µM. C. albicans biofilm + clotrimazole, Alamar Blue. AID 834;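 active = inhibition above 20%; inactive = inhibition below 20%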;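 note: preformed 24 hr biofilms exposed to compound for 48 hr; 0% = biofilm without compound and 100% = blank killed by clotrimazole plus chlorhexidine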
# HePTP inh – blocks human HePTP tyrosine phosphatase; recombinant HePTP phosphatase activity, OD absorbance; inhibition, % at 20 µM; 110,000 compounds, 0.64% hits; AID 521; in the data active = inhibition above about 50%;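 note: plate controls were vehicle for no effect and reference inhibitor for full effect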
# D1 PAM confirm – D1 receptor (human) allosteric modulation, confirmed; HEK293 D1 CRE-luciferase, dopamine EC30 potentiation; active compounds read high; luminescence at 10 µM; shares compounds with D1 allo mod; 2,200 compounds, 88% hits;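 active = luminescence in either of two replicates above the same-plate mean plus 3 SD of the low-dose dopamine control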
# D1 no dopamine – secondary test of D1 modulators: activity without dopamine; shares compounds with D1 allo mod; 1,900 compounds, 0.8% hits; luminescence at 10 µM; HEK293 D1 CRE-luciferase, luminescence, no dopamine; active compounds read high; in the data active = luminescence above about 3900
# Isoprot counter – counter-screen for D1 modulators: isoproterenol response in HEK293 cells. shares compounds with D1 allo mod. HEK293 D1 CRE-luciferase, isoproterenol EC30 counter-screen; active compounds read high. luminescence at 10 µM. 2,200 compounds, 63% hits;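 active = luminescence in either replicate above plate mean of wells with a partly effective reference agonist dose plus 3 SD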;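 note: isoproterenol raises cAMP through native beta-adrenoceptor Gs so signal bypasses D1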
# Active calls of the source: *; · = not tested or not shown. This excerpt belongs to a sample that is enriched for hits.
SMILES,PLAP activator,DAT uptake mod,D1 allo mod,TNAP act DEA,Candida biofilm,HePTP inh,D1 PAM confirm,D1 no dopamine,Isoprot counter
CCN(CC)c1nc(N)c2c(N)nc3c(c2c1C#N)CC(c1ccccc1)O3 (stereo not drawn),1.1,0.69,3.58*,1,11.8,6.7,6688*,1392,2312
CCc1nnc(NC(=O)c2ccncc2)s1,1,-0.68,2.75*,0.9,-4.4,7.2,4640,1208,2180
Cc1ccc(C)n1-c1ccc(C(=O)O)cc1,1.6,-1.15,·,·,3.3,·,·,·,·
CCOc1cc(C=O)ccc1OCc1ccc(Cl)cc1,·,·,·,·,·,-10.4,·,·,·
COc1ccc(C(C)NC(=O)c2ccc(C(C)(C)C)cc2)cc1 (stereo not drawn),·,·,·,·,·,-11.7,·,·,·
COc1ccc(-c2noc(CSc3nnc(CCc4ccccc4)n3-c3ccccc3)n2)cc1OC,1.8,2.4,7.23*,0.8,4.5,0.4,10480*,1584,3456*
CN1CCN(CCNC(=O)c2cc3c(=O)n(C)c4ccccc4c3n2C)CC1,1.3,0.445,4.62*,1,-2.9,-10.4,5788,·,2120
O=C(O)CCCCCN1C(=O)C(=O)/C(=C(/O)c2ccccc2)C1c1ccc(F)cc1 (stereo not drawn),·,·,·,·,·,-6.7,·,·,·
Cc1ccc(Nc2nc(N)nc(CN3CCN(C(=O)c4ccco4)CC3)n2)cc1Cl,1.7,2.38,5.45*,1,9.2,7.3,12072*,1624,3084*
Clc1ccc2nc(N3CCCCC3)sc2c1,·,·,0.226,0.9,6.8,-5.6,·,·,·
CCCS(=O)(=O)N1CCC(C(=O)NCCN(C)Cc2ccccc2)CC1,0.9,-1.57,2.6*,0.9,3.9,-4.0,5744,1548,2252
N#Cc1ccccc1Cn1c(=O)n(Cc2ccc(C(=O)NCc3ccco3)cc2)c(=O)c2ccccc21,·,0.179,4.38*,0.8,4.3,2.5,18988*,1796,7356*
COc1ccc(-c2ccc(=O)[nH]n2)cc1,0.8,-0.133,8.21*,0.9,·,6.8,10236*,1400,4044*
CC(=O)Nc1cc2c(cc1C(C)=O)OCCO2,1,-0.369,0.55,1,1.5,10.1,·,·,·
CC1=C(C(=O)Nc2ccc(C)cc2)C(c2cccc3ccccc23)NC(=S)N1 (stereo not drawn),·,·,·,·,·,2.4,·,·,·
CCn1nc(C(=O)NC2=NCCS2)c2ccccc2c1=O,1.6,0.0701,2.86*,0.9,8.9,4.7,9356*,1640,2924
CC(=O)Nc1ccc(-c2nc(-c3ccccc3)c(-c3ccccc3)[nH]2)cc1,·,·,·,·,·,-5.5,·,·,·
CCN(CC)S(=O)(=O)c1ccc(NC(=O)Nc2ccccc2)cc1,·,·,·,·,·,-11.6,·,·,·
CCCc1nn2c(N)c(C=C3C=C(Cl)C(=O)C(Cl)=C3)c(=O)nc2s1,·,·,·,·,·,3.5,·,·,·
CCNC(=O)c1ccccc1NC(=O)c1cccc(S(=O)(=O)N2CCC(C)CC2)c1,0.9,0.707,0.665,0.9,·,0.3,·,·,·
COC(=O)CSc1nc(N)c2c3c(sc2n1)CC(C(C)(C)C)CC3 (stereo not drawn),·,·,·,·,·,5.9,·,·,·
CC(=O)Nc1cc2c(cc1C(=O)c1ccc(C)cc1)OCCO2,1.1,-0.361,6.19*,0.9,-7.4,8.5,15264*,1428,3928*
CNC(=O)c1[nH]cnc1C(=O)Nc1cccc(OC)c1,1.9,-0.42,4.49*,1,-1.7,-2.1,10128*,1656,3188*
COC(=O)C1=C(C)NC(C)=C(C(=O)OC)C1c1cc2cc(C)ccc2[nH]c1=O,1.4,0.335,-0.726,0.9,1.9,4.2,·,·,·
CCOC(=O)c1cn(-c2ccccc2)nc1-c1cccnc1,·,0.848,22.5*,1,6.1,9.9,27848*,1528,4840*
CCOC(=O)c1sc(C)c2c1NC1(CCCCC1)NC2=O,1,0.0711,6.16*,0.9,5.2,0.4,14036*,·,3196*
